# Data reported in the OligoGym collection.
# Target: WNT16
# Assay: pooled miR-30 sensor sort-seq; sequence = guide strand
# Details: shRNA
# Note: reference of the scale not given here.
row,Sequence,sensor-assay potency score (higher = more potent)
1,TTAACAGTTGAAACTGATCTGT,-0.124
2,TAAAATATAATAAATATCCAGG,-0.303
3,TTATCTTCTACACAGTAGTTGG,-1.09

# Target: WNT4
# Assay: as above
# Details: shRNA
row,Sequence,sensor-assay potency score (higher = more potent)
1,TTGGACGTCTTGTTGCATGTGC,0.653
2,TTGCACATCTGCACCTGCCTCT,0.262
3,TTGAACTGTGCGTTGCGTGGCA,0.0724
4,TCGAGTGTGGAGCAGTTCCAGC,-1.25
5,TGGAATTTGCAGCTGCAGCGTT,-0.943
6,TTTCTCGCACGTCTCCTCCTCT,-0.548
7,TTGCGTGGCACCAGTGCCCTGG,-0.464
8,TGCACTGTCCTGTCACAGCCGC,-1.01
9,AAGGAGTCGAGTGTGGAGCAGT,-0.667
10,ATGACTTCCAGGTTCCGCTTGC,-0.442
11,TTGTCAGAGCATCCTGACCACT,-1.18
12,TACACCAGGTCCTCATCTGTGT,-0.668
